# Bioassay records as filed in PubChem.
# Anthrax LF inh2 – Bacillus anthracis LF protease inhibitors, primary screen, biochemical, multiplex microsphere, MLPCN library | Lethal factor (Bacillus anthracis), P15917 | multiplex microsphere protease cleavage assay | inhibition, % at 10 µM | 360,000 compounds, 0.12% hits; in the data active = inhibition above about 30%; inconclusive = no clear call, values can overlap the other calls; note: plate controls were buffer without enzyme for full effect and enzyme alone for no effect
# Bead autofluor – counter-screen for toxin protease inhibitors: compound fluorescence; compound autofluorescence counterscreen, microsphere flow cytometry; hits give high values; fluorescence intensity (concentration not given with the values); 360,000 compounds, 3.1% hits; AID 624483; in the data active = fluorescence intensity above about 16000; inconclusive = no clear call, values can overlap the other calls
# GDH-TPI counter-1 – GDH-TPI coupling enzyme inhibitors, primary screen, artefact control for M. tuberculosis FBA inhibitor project, biochemical, absorbance, full deck; GDH-TPI coupled enzyme counterscreen, NADH absorbance; inhibition, % at 4.8 µM; 360,000 compounds, 1.2% hits; in the data active = inhibition above about 30%;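 note: 0% = DMSO wells and 100% = wells lacking the enzyme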
# FBA Mtb inh – Mtb FBA enzyme inhibitors, primary screen, biochemical, fluorescence, strain H37Rv; purified M. tuberculosis FBA, fluorescence read-out; inhibition, % at 1 µM; 360,000 compounds, 2.3% hits;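 note: 0% = vehicle and 100% = reference inhibitor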
# BoNT A protease – BoNT/A light chain protease inhibitors, primary screen, biochemical, flow cytometry, MLPCN library. multiplex microsphere protease substrate cleavage. AID 588499, 2011. inhibition, % at 10 µM. 360,000 compounds, 0.17% hits; in the data active = inhibition above about 30%; inconclusive = no clear call, values can overlap the other calls; note: plate controls were buffer without enzyme for full effect and enzyme alone for no effect
# BoNT F protease – BoNT/F light chain protease inhibitors, primary screen, biochemical, flow cytometry, MLPCN library; Botulinum neurotoxin type F light chain protease (Clostridium botulinum); Multiplex microsphere protease cleavage assay; inhibition, % at 10 µM; 360,000 compounds, 0.22% hits; AID 588497, 2011; in the data active = inhibition above about 35%, passing the limit was not always enough; inconclusive = no clear call, values can overlap the other calls; note: plate controls were buffer without enzyme for full effect and enzyme alone for no effect
# Mtb FBA confirm – M. tuberculosis aldolase blockers, biochemical, fluorescence, strain H37Rv, confirmation | shares compounds with FBA Mtb inh | purified M. tuberculosis FBA, fluorescence read-out | inhibition, % at 1 µM | 5,600 compounds, 78% hits;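 note: 0% = vehicle wells and 100% = reference inhibitor wells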
# GDH-TPI counter-2 – GDH-TPI coupling enzyme inhibitors, artefact control for M. tuberculosis FBA inhibitor project, biochemical, fluorescence, high throughput | AID 652141, 2013 | inhibition, % at 1 µM | GDH-TPI coupled enzyme counterscreen | 5,600 compounds, 81% hits | shares compounds with FBA Mtb inh; in the data active = inhibition above about 10%
# * = called active by the depositor; ? = inconclusive; · = no result given; + = active, no number. A selection: hits, their analogues and other compounds. The true share with any hit is near 6.7%. Cut-off read from the data, not from the text of the source, unless noted: active = inhibition above about 27%; inactive = the rest.
SMILES,Anthrax LF inh2,Bead autofluor,GDH-TPI counter-1,FBA Mtb inh,BoNT A protease,BoNT F protease,Mtb FBA confirm,GDH-TPI counter-2
CN(C)c1ccc(-c2ccnc3c2CC(C)(C(=O)NCC2CC2)O3)cc1 (stereo unspecified),-6,3785,25,35*,0,-1,+,164*
COc1ccc(-c2c3c(cc4ncn(Cc5ccccc5)c24)COC3=O)cc1,-6,2985,4,63*,0,-7,141*,138*
O=C(Nc1nccs1)c1cccc(S(=O)(=O)N2CCCC2)c1,4,?,4,1,-2,-6,·,·
Nc1c(S(=O)(=O)c2ccccc2)c2nc3ccccc3nc2n1CCN1CCOCC1,0,2181,15,47*,1,3,70*,55*
CC(=O)Nc1ccc(S(=O)(=O)Nc2ccc(F)c([N+](=O)[O-])c2)cc1,-2,2363,8,-2,0,-11,·,·
Cc1ccc(Sc2c(C)nn(C(=O)CNS(=O)(=O)c3ccc(F)cc3)c2C)cc1,0,2453,11,-6,0,-7,·,·
O=C(N/N=C/C=C/c1ccccc1)c1ccccc1Br,-7,3395,25,-2,-3,-6,·,·
Cc1ccc(S(=O)(=O)c2c(N)n(CCC(C)C)c3nc4ccccc4nc23)cc1,2,22605*,4,46*,2,0,107*,80*
COc1ccc(CCn2c(=O)[nH]c3cc(C(=O)NCCN4CCOCC4)ccc3c2=O)cc1OC,4,5758,6,0,1,-10,·,·
Cc1ccsc1C1C2=C(CC(C)(C)CC2=O)Nc2ncnn21 (stereo unspecified),-3,5800,4,6,0,-12,·,·
COCCNC(=O)/C(C#N)=C/c1c(N2CC(C)OC(C)C2)nc2ccccn2c1=O (stereo unspecified),3,2057,4,6,1,5,·,·
CNc1ccccc1C(=O)OCC(=O)Nc1ccc2c(c1)OCO2,-3,4904,2,53*,2,3,101*,69*
NC(=O)C1CCN(C(=O)CCC(=O)c2ccc(F)cc2)CC1,15,3761,-3,53*,-2,18,136*,128*
COc1cccc(-c2nn(-c3ccc(F)cc3)cc2C(=O)NCC2CCCO2)c1 (stereo unspecified),-3,?,-9,47*,-6,4,+,+
O=C1CCCC2=C1C(c1ccco1)Nc1ccc3ccccc3c12 (stereo unspecified),-5,3780,22,95*,-1,4,110*,77*
CCOC(=O)c1[nH]c2ccc(OC)cc2c1NC(=O)CCN1CCSCC1,0,2109,5,71*,1,0,51*,43*
CCc1nc2c(OCc3cccc(OC)c3)cccn2c1N(C)C(=O)c1ccc(OC)cc1,-5,3711,1,0,0,-6,·,·
CCOC(=O)N1CCC(N2C(=O)c3ccc(C(=O)Nc4ccc(OC)c(OC)c4)cc3C2=O)CC1,-2,5941,-2,8,-2,0,·,·
C1=C[C@@H]2CCN(Cc3ccccc3)Cc3cccc(c32)C1,-3,4976,18,28*,4,1,+,+
C=CCc1c(C)nc2cc(-c3ccc(C)cc3)[nH]n2c1=O,3,3332,-1,27*,-4,?,+,+
O=C(O)/C=C\C(=O)Nc1ccccc1C(=O)NC1CCCCC1,6,4533,7,52*,-1,1,-2,-4
COc1ccc(NC(=O)CC2Oc3ccccc3NC2=O)cc1 (stereo unspecified),5,5215,1,3,0,-7,·,·
O=C(CNC(=O)c1ccco1)NCC(=O)OCc1cccc(C(=O)Oc2ccccc2)c1,-3,11097,-1,-1,-1,-10,·,·
CC[n+]1c(-c2ccccc2)c2cc(N)ccc2c2ccc(N)cc21,-79,2025,6,-6,0,-138,·,·
Cc1cc(C)n(C(=O)c2c([N+](=O)[O-])cnn2C)n1,3,9482,4,1,1,-2,·,·
SMILES,Anthrax LF inh2,Bead autofluor,GDH-TPI counter-1,FBA Mtb inh,BoNT A protease,BoNT F protease,Mtb FBA confirm,GDH-TPI counter-2
CC(NC(=O)Cn1cnc([N+](=O)[O-])n1)c1ccccc1 (stereo unspecified),-3,4334,-3,-1,-3,-56,·,·
CC(=O)OC[C@H]1O[C@@H](Sc2cccc3cccnc23)[C@H](OC(C)=O)[C@@H](OC(C)=O)[C@H]1OC(C)=O,3,8703,-1,35*,1,10,67*,83*
COCCN(C(=O)Nc1ccc(OC)cc1OC)C1CCN(C(C)=O)CC1,4,3026,0,0,0,0,·,·
CN(C)c1ccc(NC(=O)CCn2c(=S)oc3ccccc32)cc1,-15,1769,-1,-2,-1,-57,·,·
Cc1cc(OCC(=O)N2CCC(C(=O)O)CC2)c2c3c(c(=O)oc2c1)CCC3,-3,5162,16,98*,0,3,166*,133*
CCC(C)Sc1cccc(-c2nc3ccc(C)cn3c2NCc2ccccc2)c1 (stereo unspecified),-10,3055,15,39*,-1,-9,1,1
Cn1c(NCc2ccccc2O)nc2ccccc21,-1,4817,-1,-4,1,-2,·,·
O=C(OCC(=O)N1CCC(Cc2ccccc2)CC1)c1ccccc1NCCO,-5,4910,7,80*,0,9,47*,29*
C/C=C(\C)C(=O)OC(C)(C)[C@H]1Cc2cc3ccc(=O)oc3cc2O1,-7,3358,6,94*,-1,-1,+,+
COC(=O)c1ccc(Cn2c(C)c(C(=O)NCc3ccc(C#N)cc3)sc2=O)o1,-3,5156,2,1,0,-10,·,·
CC(Oc1ccc2c(c1)c1ccnc3c4ccccc4c(=O)n2c13)C(=O)NCCN1CCOCC1 (stereo unspecified),-10,4175,15,44*,2,13,136*,117*
COc1cc(CNC2CCCCC2OC)cc(OC)c1 (stereo unspecified),-1,4229,-1,-3,0,-4,·,·
Cn1c(N)nc2nc(CCc3ccccc3)c(=O)[nH]c2c1=O,8,4118,4,60*,-1,2,8,2
Cc1cccn2cc(-c3cccc(NC(=O)c4cccs4)c3)nc12,4,3308,6,0,0,-2,·,·
CC(C)c1nc(NCC2CCCO2)c(C#N)c2c1COC(C)(C)C2 (stereo unspecified),1,4153,8,55*,0,?,123*,101*
CC1(C)CC(=O)C/C(=N\NC(=O)C2CC23CCC3)C1 (stereo unspecified),-2,4481,4,6,-2,-3,·,·
